# Experimental data as given in ChEMBL document CHEMBL3988442, “University of Dundee, Small-Polar-MMV Screening Library” (2021).
# Biological target: T1, Methionyl-tRNA synthetase, putative (Leishmania donovani (strain BPK282A1)) (UniProt E9BF75)
# T1 sequence (whole entry): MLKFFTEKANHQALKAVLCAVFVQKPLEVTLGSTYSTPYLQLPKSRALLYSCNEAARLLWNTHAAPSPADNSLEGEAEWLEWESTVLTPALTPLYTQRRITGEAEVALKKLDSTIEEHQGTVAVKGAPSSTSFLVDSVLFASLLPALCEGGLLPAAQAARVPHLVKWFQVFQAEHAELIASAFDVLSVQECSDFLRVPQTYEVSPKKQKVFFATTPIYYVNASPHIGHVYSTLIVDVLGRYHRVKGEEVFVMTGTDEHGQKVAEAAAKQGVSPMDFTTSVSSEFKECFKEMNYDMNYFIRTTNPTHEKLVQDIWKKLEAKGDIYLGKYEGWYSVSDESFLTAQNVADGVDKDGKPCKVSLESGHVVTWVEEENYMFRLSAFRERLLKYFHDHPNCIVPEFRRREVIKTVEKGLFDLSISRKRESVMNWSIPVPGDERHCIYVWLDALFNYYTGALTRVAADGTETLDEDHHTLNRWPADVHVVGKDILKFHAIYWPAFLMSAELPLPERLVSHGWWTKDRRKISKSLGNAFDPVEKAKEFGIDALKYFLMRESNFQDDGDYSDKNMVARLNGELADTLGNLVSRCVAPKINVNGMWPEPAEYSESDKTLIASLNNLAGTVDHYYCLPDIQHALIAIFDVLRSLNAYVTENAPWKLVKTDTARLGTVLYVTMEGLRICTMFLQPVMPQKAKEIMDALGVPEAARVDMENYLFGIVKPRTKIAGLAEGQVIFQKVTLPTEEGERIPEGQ
# Experiment: Leishmania donovani Methionine tRNA synthetase (LdMetRS):v7. Dose response assay
# Format: functional
# Set-up: conc 80 nM, time 150 minutes
structure (smiles),measurement,setting,value
Cc1nc(C)n(CC2CCCN2Cc2nc(C)c3ccccc3n2)n1 (centres undefined),PXC50,"BOTTOM 0.925302431, HILLSLOPE 1.017320837, MAX_EFFECT 67.36111111, TOP 99.90284223",4.31
same,PXC50,"BOTTOM 1.588399375, HILLSLOPE 1.270951942, MAX_EFFECT 69.49740035, TOP 100.0",4.3
same,PXC50,"BOTTOM 6.646518839, HILLSLOPE 0.950758055, MAX_EFFECT 62.41610738, TOP 100.0",4.2
Cc1nc(CN(C)C(=O)c2ccc(Cn3cnnn3)cc2)cs1,PXC50,MAX_EFFECT 1.360544218,< 4
same,PXC50,MAX_EFFECT 4.347826087,< 4
same,PXC50,MAX_EFFECT 4.72854641,< 4
Cn1ncc2c(NCCn3cnnn3)nc(Nc3ccc(F)c(F)c3)nc21,PXC50,"BOTTOM 0.694813003, HILLSLOPE 0.766193094, MAX_EFFECT 55.16528926, TOP 100.0",4.46
same,PXC50,MAX_EFFECT 43.90715667,< 4
same,PXC50,MAX_EFFECT 44.05286344,< 4
OCCCNc1nccc(Nc2cccc(C(F)(F)F)c2)n1,PXC50,MAX_EFFECT 6.834532374,< 4
same,PXC50,MAX_EFFECT 6.86695279,< 4
same,PXC50,MAX_EFFECT 9.976247031,< 4
COC(=O)c1cnc(Nc2cccc(C(F)(F)F)c2)c(S(N)(=O)=O)c1,PXC50,MAX_EFFECT 3.50877193,< 4
same,PXC50,MAX_EFFECT 6.168224299,< 4
same,PXC50,MAX_EFFECT 6.615776081,< 4
C[C@@H](CO)Nc1ccnc(Nc2cccc(C(F)(F)F)c2)n1,PXC50,"BOTTOM 1.593845471, HILLSLOPE 0.816282678, MAX_EFFECT 64.11214953, TOP 100.0",4.29
same,PXC50,"BOTTOM 3.003400849, HILLSLOPE 0.886139555, MAX_EFFECT 64.25619835, TOP 100.0",4.3
same,PXC50,"BOTTOM -0.445089983, HILLSLOPE 0.824021196, MAX_EFFECT 60.35242291, TOP 100.0",4.26
NS(=O)(=O)c1cc(Cl)cc(Cl)c1,PXC50,MAX_EFFECT 24.26470588,< 3
same,PXC50,MAX_EFFECT 31.80778032,< 3
same,PXC50,MAX_EFFECT 47.99235182,< 2.7
OCCCNc1nccc(Nc2cccc(F)c2)n1,PXC50,MAX_EFFECT 2.056074766,< 4
same,PXC50,MAX_EFFECT 11.40142518,< 4
same,PXC50,MAX_EFFECT 18.45493562,< 4
CCc1cccc(Nc2nc(NCCO)c3cnn(C)c3n2)c1,PXC50,MAX_EFFECT 6.404958678,< 4
same,PXC50,MAX_EFFECT 25.11013216,< 4
same,PXC50,MAX_EFFECT 42.00385356,< 4
Cn1ncc2c(NCCc3nnn[nH]3)nc(Nc3ccc(F)c(F)c3)nc21,PXC50,"BOTTOM 6.583334695, HILLSLOPE 0.991501174, MAX_EFFECT 88.67924528, TOP 94.6320251",5.11
same,PXC50,"BOTTOM -5.664940327, HILLSLOPE 0.831663104, MAX_EFFECT 86.00508906, TOP 96.34066377",5.16
same,PXC50,"BOTTOM -7.167085921, HILLSLOPE 0.718342131, MAX_EFFECT 85.0877193, TOP 100.1570552",5.14
Cn1ncc2c(NCCN3CCOCC3)nc(Nc3ccc(F)c(F)c3)nc21,PXC50,"BOTTOM 0.0547, HILLSLOPE 0.927770989, MAX_EFFECT 85.76850095, TOP 98.88350894",4.86
same,PXC50,"BOTTOM -0.988495369, HILLSLOPE 1.035285925, MAX_EFFECT 73.01886792, TOP 82.1779252",4.91
same,PXC50,"BOTTOM -7.338677117, HILLSLOPE 0.775594481, MAX_EFFECT 82.64840183, TOP 100.0",4.76
Cn1ncc2c(NCCO)nc(NCc3cccnc3)nc21,PXC50,MAX_EFFECT 7.969639469,< 4
same,PXC50,MAX_EFFECT 8.113207547,< 4
same,PXC50,MAX_EFFECT 12.78538813,< 4
Cn1ncc2c(NC3CCOCC3)nc(Nc3ccc(F)c(F)c3)nc21,PXC50,"BOTTOM 5.374646893, HILLSLOPE 1.78968519, MAX_EFFECT 52.27272727, TOP 55.59803221",4.65
same,PXC50,"BOTTOM 9.100238565, HILLSLOPE 1.237667708, MAX_EFFECT 69.82591876, TOP 73.93326352",5.4
same,PXC50,MAX_EFFECT 40.52863436,< 4
C1CCCN(CC2CCCN(Cc3noc(C4CC4)n3)C2)CC1 (centres undefined),PXC50,"BOTTOM 4.352296135, HILLSLOPE 1.766055102, MAX_EFFECT 53.69127517, TOP 86.72954931",4.1
same,PXC50,"BOTTOM 8.24905968, HILLSLOPE 1.172496443, MAX_EFFECT 57.63888889, TOP 100.0",4.05
same,PXC50,MAX_EFFECT 48.70017331,< 4
O=C(O)CC1COCCN1C(=O)C1(c2ccc(Cl)cc2)CCC1 (centres undefined),PXC50,MAX_EFFECT 1.360544218,< 4
same,PXC50,MAX_EFFECT 1.449275362,< 4
same,PXC50,MAX_EFFECT 4.378283713,< 4
Cc1cnn(CC2CCCN2Cc2nc(C)c3ccccc3n2)c1 (centres undefined),PXC50,"BOTTOM 4.743177934, HILLSLOPE 1.089829687, MAX_EFFECT 75.04332756, TOP 100.0",4.32
same,PXC50,"BOTTOM 12.95021696, HILLSLOPE 2.00591159, MAX_EFFECT 86.80555556, TOP 100.0",4.37
same,PXC50,"BOTTOM -2.883731045, HILLSLOPE 1.436435191, MAX_EFFECT 78.52348993, TOP 84.80947153",4.63
Cc1nc(CN(C)CC2CCCN2c2cccnn2)nc2ccccc12 (centres undefined),PXC50,"BOTTOM 6.94309251, HILLSLOPE 1.363298468, MAX_EFFECT 83.49834983, TOP 100.0",4.46
same,PXC50,"BOTTOM 8.751319867, HILLSLOPE 2.615595336, MAX_EFFECT 78.85304659, TOP 100.0",4.21
same,PXC50,"BOTTOM -1.910835363, HILLSLOPE 2.399208882, MAX_EFFECT 79.71014493, TOP 90.01694606",4.37
Cc1cnn(CC2CN(Cc3nc(C)c4ccccc4n3)CCO2)c1 (centres undefined),PXC50,MAX_EFFECT 29.53020134,< 4
same,PXC50,MAX_EFFECT 39.58333333,< 4
same,PXC50,MAX_EFFECT 44.19410745,< 4
